# Source: PubChem BioAssay
# For part of these data: Entries with a potency or affinity are not part of this list. The source made the active and inactive calls. Unless noted, no stated cut-off is given here; in the data, active means inhibition above about 80%; inactive means the rest.
# Tests used:
# [1] = polyglutamine-triggered caspase-3 activation inhibitors, cell-based (AID 1583); details: polyglutamine-induced caspase-3 activation, cell assay; stronger effect = higher value;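 tested at 10 µM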
# [2] = suppressors of polyQ aggregation in yeast, 75Q-TubU reporter (AID 1593); details: Yeast 75Q polyglutamine aggregation reporter
# [3] = rescue of polyQ-huntingtin neuronal dysfunction in worms, whole organism, C. elegans mechanosensory neurons, N-terminal huntingtin (AID 1599); details: touch response, stronger effect = higher value
# [4] = inhibitors of mitochondrial cytochrome c release, biochemical, purified mitochondria (AID 1603); details: stronger effect = lower value;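 further: mouse liver mitochondria challenged with calcium chloride; signal normalized to the plate average as 100%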
# [5] = inhibitors of polyQ protein aggregation (AID 1604); details: polyglutamine-induced protein aggregation inhibition assay; stronger effect = higher value; tested at 2.5 µM
# [6] = hESC survival regulators, cell-based (AID 493140; call rule not given here;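 further: cells exposed to compounds for four days before counting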); details: human embryonic stem cell survival screen; stronger effect = higher value
# [7] = LFS_MB_P medulloblastoma growth inhibition, cell-based, chromothripsis tumors, cisplatin or BGB combos (AID 1671449); details: LFS_MB_P medulloblastoma cells;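 further: cells exposed for 96 hours; 0% = vehicle DMSO and 100% = killing by high DMSO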
# [8] = HDN33 neuroblastoma growth inhibition, cell-based, chromothripsis tumors, cisplatin or BGB combos (AID 1671450); details: HDN33 neuroblastoma cells, stronger effect = higher value;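 further: cells exposed to compound for four days; 0% = vehicle DMSO and 100% = cell killing by high DMSO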
# [9] = LFS_MB_1R medulloblastoma cell growth inhibition, synergistic combos for chromothripsis tumors, cisplatin or BGB combos (AID 1671452); details: LFS_MB_1R medulloblastoma cells, stronger effect = higher value;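 further: cells exposed for 96 hours before readout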
# [10] = HTB85 osteosarcoma cell growth inhibition, synergistic combos for chromothripsis tumors, BGB or cisplatin IC20 combos (AID 1671453); details: HTB85 osteosarcoma cells, drug combinations, stronger effect = higher value;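 further: cells exposed for 96 hours before readout; 0% = vehicle DMSO and 100% = high DMSO killing control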
# [11] = CRL2098 osteosarcoma cell growth inhibition, synergistic combos for chromothripsis tumors, BGB or cisplatin IC20 combos (AID 1671454); details: CRL2098 osteosarcoma cells, drug combinations, stronger effect = higher value;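 further: cells exposed for 96 h before readout; 0% = vehicle DMSO and 100% = killing by high DMSO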
# [12] = HD-MB03 medulloblastoma cell growth inhibition, synergistic combos for chromothripsis tumors, BGB or cisplatin IC20 combos (AID 1671455; in the data active means inhibition above about 83%;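 further: 0% = vehicle DMSO and 100% = high DMSO as cytotoxic control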); details: HD-MB03 medulloblastoma cells, stronger effect = higher value
# [13] = UWB1.289 ovarian carcinoma cell growth inhibition, synergistic combos for chromothripsis tumors, BGB or cisplatin combos (AID 1671456); details: UWB1.289 ovarian carcinoma cells, stronger effect = higher value;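 further: cells exposed to compound for four days; 0% = vehicle DMSO and 100% = killing by high DMSO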
# [14] = LFS_MB_2R medulloblastoma cell growth inhibition, synergistic combos for chromothripsis tumors, cisplatin combos (AID 1671457); details: LFS_MB_2R medulloblastoma cells, stronger effect = higher value;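 further: cells exposed to compound for four days before readout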
# [15] = MDA-MB-436 breast carcinoma cell growth inhibition, synergistic combos for chromothripsis tumors, BGB or cisplatin combos (AID 1671458; call rule not given here;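 further: cells exposed for 96 hours; 0% = vehicle DMSO and 100% = killing by high DMSO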); details: MDA-MB-436 breast carcinoma growth inhibition, drug combinations, stronger effect = higher value
# [16] = UWB1.289_BRCA1 ovarian cancer growth, cell-based, BGB or cisplatin combinations (AID 1671459); details: UWB1.289 BRCA1 ovarian carcinoma, drug combinations, stronger effect = higher value
# [17] = human astrocyte viability loss, single and combined drugs, cytotoxicity control for chromothriptic childhood tumor combination screen, cell-based, BGB or cisplatin IC20 combos (AID 1671460); details: Human astrocytes, drug combinations, stronger effect = higher value;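 further: cells exposed to compounds for 96 hours before viability readout; 0% = vehicle and 100% = killing control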
# [18] = growth inhibition of BT084 medulloblastoma cells, cell-based, ICGC_MB145, cisplatin and BGB IC40 combos (AID 1671461); details: drug combinations, stronger effect = higher value;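 further: cells exposed to drugs for 96 hours; 0% = vehicle DMSO and 100% = high DMSO full killing control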
# [19] = growth inhibition of RCMB18 medulloblastoma cells, cell-based, cisplatin and BGB IC40 combos (AID 1671462); details: stronger effect = higher value;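 further: cells exposed to compound for four days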
# [20] = growth inhibition of CRL1545 osteosarcoma cells, cell-based, cisplatin and BGB IC20 combos (AID 1671464); details: stronger effect = higher value;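 further: cells exposed to compound for 96 hours before readout; 0% = vehicle DMSO and 100% = high DMSO killing control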
# [21] = measured here: combination with BGB IC40, at 0.05 µM
# [22] = measured here: with BGB IC20 combination, at 0.5 µM
# [23] = measured here: with cisplatin IC20 combination, at 0.5 µM
# [24] = measured here: combination with cisplatin, at 0.5 µM
# [25] = measured here: combination with cisplatin, at 5 µM
structure (smiles),measurement,setting,value
CC[C@H]1OC(=O)[C@H](C)[C@@H](O[C@H]2C[C@@](C)(OC)[C@@H](O)[C@H](C)O2)[C@H](C)[C@@H](O[C@@H]2O[C@H](C)C[C@H](N(C)C)[C@H]2O)[C@](C)(O)C[C@@H](C)CN(C)[C@H](C)[C@@H](O)[C@]1(C)O,inhibition,[1],6.36%
same,score,[2],1.1
same,rescue above control,[3],0.7
same,cytochrome c release ratio,[4],1.04
same,inhibition of aggregation,[5],65.2%
NC(Cc1cc(I)c(Oc2ccc(O)c(I)c2)c(I)c1)C(=O)O (stereo not drawn),inhibition,[1],2%
same,score,[2],1.27
same,rescue above control,[3],-0.14
same,cytochrome c release ratio,[4],4.78
same,inhibition of aggregation,[5],79.3%
CN1CCC[C@H]1c1cccnc1,inhibition,[1],-24.3%
same,score,[2],1.39
same,rescue above control,[3],3.58
same,cytochrome c release ratio,[4],0.71
same,inhibition of aggregation,[5],47.1%
O=C1C(c2c(O)[nH]c3ccccc23)=Nc2ccccc21,survival,[6],88 (inactive)
NC(=O)c1ncn(C2OC(CO)C(O)C2O)n1 (stereo not drawn),inhibition,"[7]; at 0.5 µM, stronger effect = higher value",-16.1% (inactive)
same,inhibition,"[7]; measured here: combination with BGB IC20, at 0.005 µM",-16.5%
same,inhibition,"[7]; measured here: combination with BGB IC40, at 0.005 µM",25.4%
same,inhibition,[7]; [21],-2.38%
same,inhibition,"[7]; measured here: combination with cisplatin, at 0.5 µM, stronger effect = higher value",-6.01%
same,inhibition,"[7]; measured here: combination with cisplatin, at 5 µM, stronger effect = higher value",-20.9%
same,inhibition,"[8]; BGB combo, at 5 µM",31.2%
same,inhibition,[8]; at 0.5 µM,2.73% (inactive)
same,inhibition,"[8]; cisplatin combo, at 5 µM",-8.56%
same,inhibition,[8]; [22],6.96%
same,inhibition,[8]; [23],2.48%
same,inhibition,"[8]; single agent, at 5 µM",14%
same,inhibition,[9]; at 0.5 µM,-9.72% (inactive)
same,inhibition,[9]; [21],-31.9%
same,inhibition,[9]; [24],21.6%
same,inhibition,[9]; [25],-1.97%
same,inhibition,[10]; at 0.5 µM,4.41% (inactive)
same,inhibition,"[10]; measured here: with BGB IC20, at 0.5 µM",-12.9%
same,inhibition,"[10]; measured here: with BGB IC20, at 5 µM",10.8%
same,inhibition,"[10]; measured here: with cisplatin IC20, at 0.5 µM",14.3%
same,inhibition,"[10]; measured here: with cisplatin IC20, at 5 µM",0.254%
same,inhibition,"[10]; single agent, at 5 µM",2.26%
same,inhibition,[11]; at 0.5 µM,-9.01% (inactive)
same,inhibition,"[11]; measured here: combination with BGB at IC20, at 0.5 µM",-25.7%
same,inhibition,"[11]; measured here: combination with cisplatin at IC20, at 0.5 µM",-6.71%
same,inhibition,[12]; at 0.5 µM,-4.13% (inactive)
same,inhibition,"[12]; measured here: combo with BGB at IC20, at 0.5 µM",-1.27%
same,inhibition,"[12]; measured here: combo with cisplatin at IC20, at 0.5 µM",-10.7%
same,inhibition,[13]; at 0.5 µM,3.07% (inactive)
same,inhibition,"[13]; measured here: inhibition with BGB combination, at 0.05 µM",9.47%
same,inhibition,"[13]; measured here: inhibition with cisplatin combination, at 0.05 µM",-5.32%
same,inhibition,[14]; at 0.5 µM,1.38% (inactive)
same,inhibition,[14]; [24],-4.76%
same,inhibition,[14]; [25],3.14%
same,inhibition,[15]; at 0.5 µM,-5.54% (inactive)
same,inhibition,"[15]; measured here: BGB combination, at 0.5 µM",2.04%
same,inhibition,"[15]; measured here: BGB combination, at 5 µM",-7.02%
same,inhibition,"[15]; measured here: cisplatin combination, at 0.5 µM",-11.9%
same,inhibition,"[15]; measured here: cisplatin combination, at 5 µM",6.23%
same,inhibition,"[16]; BGB combination, concentration series, at 5 µM",5.54%
same,inhibition,[16]; at 0.5 µM,1.33% (inactive)
same,inhibition,"[16]; cisplatin combination, concentration series, at 5 µM",1.04%
same,inhibition,[17]; at 0.5 µM,-5.97% (inactive)
same,inhibition,"[17]; measured here: combo with BGB IC20, at 0.5 µM",-5.76%
same,inhibition,"[17]; measured here: combo with cisplatin IC20, at 0.5 µM",-5.35%
same,inhibition,[18]; at 0.5 µM,6.99% (inactive)
same,inhibition,"[18]; cisplatin combination, at 0.5 µM",12.1%
same,inhibition,"[18]; cisplatin combination, at 5 µM",-28.4%
same,inhibition,"[18]; measured here: BGB IC40 combination 0.05 uM, at 0.05 µM",25.7%
same,inhibition,"[18]; single agent, at 5 µM",8.51%
same,inhibition,[19]; at 0.5 µM,9.1% (inactive)
same,inhibition,"[19]; cisplatin combo, at 5 µM",13.6%
same,inhibition,"[19]; measured here: BGB IC40 combination, at 0.05 µM",7.76%
same,inhibition,[19]; [24],29.4%
same,inhibition,"[19]; single agent, at 5 µM",-9.79%
same,inhibition,[20]; at 0.5 µM,-15.9% (inactive)
same,inhibition,[20]; [22],-14.4%
same,inhibition,[20]; [23],-16.7%
same,inhibition,"[20]; single agent, at 0.05 µM",17.7%
same,inhibition,"[20]; single agent, at 5 µM",-14.1%
CC(C)(C)NC(=O)[C@@H]1C[C@@H]2CCCC[C@@H]2CN1C[C@@H](O)[C@H](Cc1ccccc1)NC(=O)[C@H](CC(N)=O)NC(=O)c1ccc2ccccc2n1,survival,[6],25.4 (inactive)
CC(C(O)c1ccc(O)cc1)N1CCC(Cc2ccccc2)CC1 (stereo not drawn),survival,[6],3.25 (inactive)
